# In paper PMC11006913:
# Substitutions are numbered along the chain they refer to.
# How the values were obtained:
# Assay in all cases: PBM; 200 nM protein, PBS
# Details in all cases: dsDNA, one strand shown
# CRX [1] = target: CRX (Homo sapiens, UniProt O43186 26-111)
# VENTX = target: T1, VENTX (Homo sapiens, UniProt O95231 78-163, R121Q)
# T1 sequence: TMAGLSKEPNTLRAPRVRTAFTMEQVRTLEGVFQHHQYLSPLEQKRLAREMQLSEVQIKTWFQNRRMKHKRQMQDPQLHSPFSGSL
# HOXB6 [2] = target: HOXB6 (Homo sapiens, UniProt P17509 132-218, K202E)
# HOXB6 (Homo sapiens, UniProt P17509 132-218, K202E), sequence (P17509 132-218 K202E): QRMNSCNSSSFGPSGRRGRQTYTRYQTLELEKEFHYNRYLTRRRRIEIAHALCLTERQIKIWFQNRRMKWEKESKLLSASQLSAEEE
# CRX [3] = target: CRX (Homo sapiens, UniProt O43186 26-111, E42D)
# CRX (Homo sapiens, UniProt O43186 26-111, E42D), sequence (O43186 26-111 E42D): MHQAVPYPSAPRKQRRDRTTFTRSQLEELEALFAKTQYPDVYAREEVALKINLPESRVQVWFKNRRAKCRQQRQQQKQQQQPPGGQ
# MSX2 [4] = target: MSX2 (Homo sapiens, UniProt P35548 130-214)
# MSX2 (Homo sapiens, UniProt P35548 130-214), sequence (P35548 130-214): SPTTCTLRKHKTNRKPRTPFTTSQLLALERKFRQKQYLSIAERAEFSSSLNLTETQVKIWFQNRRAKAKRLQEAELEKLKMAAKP
# MSX2 [5] = target: MSX2 (Homo sapiens, UniProt P35548 130-214, F161Y)
# MSX2 (Homo sapiens, UniProt P35548 130-214, F161Y), sequence (P35548 130-214 F161Y): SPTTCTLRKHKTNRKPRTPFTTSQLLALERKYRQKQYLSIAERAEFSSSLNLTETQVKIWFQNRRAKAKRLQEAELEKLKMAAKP
# CRX [6] = target: CRX (Homo sapiens, UniProt O43186 26-111, R41L)
# CRX (Homo sapiens, UniProt O43186 26-111, R41L), sequence (O43186 26-111 R41L): as the sequence (O43186 26-111 E42D) above, with R16L, D17E counted along it
# HOXB6 [7] = target: HOXB6 (Homo sapiens, UniProt P17509 132-218)
# HOXB6 (Homo sapiens, UniProt P17509 132-218), sequence (P17509 132-218): as the sequence (P17509 132-218 K202E) above, with E71K counted along it
# HOXB9 [8] = target: HOXB9 (Homo sapiens, UniProt P17482 171-250, T197M)
# HOXB9 (Homo sapiens, UniProt P17482 171-250, T197M), sequence (P17482 171-250 T197M): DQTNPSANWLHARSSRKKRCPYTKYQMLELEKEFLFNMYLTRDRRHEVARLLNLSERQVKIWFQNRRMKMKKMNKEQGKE
# SIX6 [9] = target: T2, SIX6 (Homo sapiens, UniProt O95475 114-200, L167I)
# T2 sequence: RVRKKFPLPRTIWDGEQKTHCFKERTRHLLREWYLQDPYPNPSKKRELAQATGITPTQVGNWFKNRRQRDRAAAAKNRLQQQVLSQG
# SIX6 [10] = target: T3, SIX6 (Homo sapiens, UniProt O95475 114-200, L143V)
# T3 sequence: T2 sequence with L30V, I54L
# SIX6 [11] = target: T4, SIX6 (Homo sapiens, UniProt O95475 114-200, H141N)
# T4 sequence: T2 sequence with H28N, I54L
# SIX6 [12] = target: T5, SIX6 (Homo sapiens, UniProt O95475 114-200, T165P)
# T5 sequence: T2 sequence with T52P, I54L
# SIX6 [13] = target: T6, SIX6 (Homo sapiens, UniProt O95475 114-200, L167M)
# T6 sequence: T2 sequence with I54M
# SIX6 [14] = target: T7, SIX6 (Homo sapiens, UniProt O95475 114-200, L143M)
# T7 sequence: T2 sequence with L30M, I54L
# SIX6 [15] = target: T8, SIX6 (Homo sapiens, UniProt O95475 114-200, L143I)
# T8 sequence: T2 sequence with L30I, I54L
# SIX6 [16] = target: T9, SIX6 (Homo sapiens, UniProt O95475 114-200, T165G)
# T9 sequence: T2 sequence with T52G, I54L
# HOXA2 [17] = target: HOXA2 (Homo sapiens, UniProt O43364 129-215, R185T)
# HOXA2 (Homo sapiens, UniProt O43364 129-215, R185T), sequence (O43364 129-215 R185T): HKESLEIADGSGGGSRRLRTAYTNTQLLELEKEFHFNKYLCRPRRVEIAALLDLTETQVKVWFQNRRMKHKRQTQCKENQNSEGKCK
# HOXB9 [18] = target: HOXB9 (Homo sapiens, UniProt P17482 171-250)
# HOXB9 (Homo sapiens, UniProt P17482 171-250), sequence (P17482 171-250): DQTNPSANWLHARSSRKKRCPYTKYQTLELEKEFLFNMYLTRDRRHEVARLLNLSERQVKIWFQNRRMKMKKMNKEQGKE
# SIX6 [19] = target: T10, SIX6 (Homo sapiens, UniProt O95475 114-200, T139Q)
# T10 sequence: T2 sequence with T26Q, I54L
# ALX3 [20] = target: ALX3 (Homo sapiens, UniProt O95076 139-225, N203Q)
# ALX3 (Homo sapiens, UniProt O95076 139-225, N203Q), sequence (O95076 139-225 N203Q): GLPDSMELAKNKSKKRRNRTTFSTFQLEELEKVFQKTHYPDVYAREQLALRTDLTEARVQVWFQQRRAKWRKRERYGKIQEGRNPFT
# SIX6 [21] = target: T11, SIX6 (Homo sapiens, UniProt O95475 114-200, T165A)
# T11 sequence: T2 sequence with T52A, I54L
# HOXA2 [22] = target: HOXA2 (Homo sapiens, UniProt O43364 129-215, R185K)
# HOXA2 (Homo sapiens, UniProt O43364 129-215, R185K), sequence (O43364 129-215 R185K): as the sequence (O43364 129-215 R185T) above, with T57K counted along it
# SIX6 [23] = target: T12, SIX6 (Homo sapiens, UniProt O95475 114-200, L167V)
# T12 sequence: T2 sequence with I54V
# ALX3 [24] = target: ALX3 (Homo sapiens, UniProt O95076 139-225)
# ALX3 (Homo sapiens, UniProt O95076 139-225), sequence (O95076 139-225): as the sequence (O95076 139-225 N203Q) above, with Q65N counted along it
# SIX6 [25] = target: T13, SIX6 (Homo sapiens, UniProt O95475 114-200)
# T13 sequence: T2 sequence with I54L
# ALX3 [26] = target: ALX3 (Homo sapiens, UniProt O95076 139-225, L168Q)
# ALX3 (Homo sapiens, UniProt O95076 139-225, L168Q), sequence (O95076 139-225 L168Q): as the sequence (O95076 139-225 N203Q) above, with L30Q, Q65N counted along it
# SIX6 [27] = target: T14, SIX6 (Homo sapiens, UniProt O95475 114-200, T165I)
# T14 sequence: T2 sequence with T52I, I54L
# HOXB9 [28] = target: HOXB9 (Homo sapiens, UniProt P17482 171-250, R186Q)
# HOXB9 (Homo sapiens, UniProt P17482 171-250, R186Q), sequence (P17482 171-250 R186Q): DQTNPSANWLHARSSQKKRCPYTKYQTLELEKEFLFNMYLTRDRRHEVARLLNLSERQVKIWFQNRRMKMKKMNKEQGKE
# ALX3 [29] = target: ALX3 (Homo sapiens, UniProt O95076 139-225, L168V)
# ALX3 (Homo sapiens, UniProt O95076 139-225, L168V), sequence (O95076 139-225 L168V): as the sequence (O95076 139-225 N203Q) above, with L30V, Q65N counted along it
# HOXA2 [30] = target: HOXA2 (Homo sapiens, UniProt O43364 129-215, Y150S)
# HOXA2 (Homo sapiens, UniProt O43364 129-215, Y150S), sequence (O43364 129-215 Y150S): as the sequence (O43364 129-215 R185T) above, with Y22S, T57R counted along it
# ALX3 [31] = target: ALX3 (Homo sapiens, UniProt O95076 139-225, N203S)
# ALX3 (Homo sapiens, UniProt O95076 139-225, N203S), sequence (O95076 139-225 N203S): as the sequence (O95076 139-225 N203Q) above, with Q65S counted along it
# HOXA2 [32] = target: HOXA2 (Homo sapiens, UniProt O43364 129-215)
# HOXA2 (Homo sapiens, UniProt O43364 129-215), sequence (O43364 129-215): as the sequence (O43364 129-215 R185T) above, with T57R counted along it
# CRX (Homo sapiens, UniProt O43186 26-111), sequence (O43186 26-111): as the sequence (O43186 26-111 E42D) above, with D17E counted along it
sequence,measurement,setting,value
CCAGATTA,binding signal,CRX [1],"13 upbm affinity estimate (log intensity, higher = more binding, comparable within an allelic series)"
same,binding signal,VENTX,"10 upbm affinity estimate (log intensity, higher = more binding, comparable within an allelic series)"
same,binding signal,HOXB6 [2],"9.66 upbm affinity estimate (log intensity, higher = more binding, comparable within an allelic series)"
same,binding signal,CRX [3],"13 upbm affinity estimate (log intensity, higher = more binding, comparable within an allelic series)"
same,binding signal,MSX2 [4],"11.3 upbm affinity estimate (log intensity, higher = more binding, comparable within an allelic series)"
same,binding signal,MSX2 [5],"11.1 upbm affinity estimate (log intensity, higher = more binding, comparable within an allelic series)"
same,binding signal,CRX [6],"12.7 upbm affinity estimate (log intensity, higher = more binding, comparable within an allelic series)"
same,binding signal,HOXB6 [7],"10.3 upbm affinity estimate (log intensity, higher = more binding, comparable within an allelic series)"
CCAGGGGC,binding signal,CRX [1],"7.85 upbm affinity estimate (log intensity, higher = more binding, comparable within an allelic series)"
same,binding signal,HOXB9 [8],"8.38 upbm affinity estimate (log intensity, higher = more binding, comparable within an allelic series)"
same,binding signal,SIX6 [9],"8.79 upbm affinity estimate (log intensity, higher = more binding, comparable within an allelic series)"
same,binding signal,SIX6 [10],"8.71 upbm affinity estimate (log intensity, higher = more binding, comparable within an allelic series)"
same,binding signal,SIX6 [11],"8.85 upbm affinity estimate (log intensity, higher = more binding, comparable within an allelic series)"
same,binding signal,SIX6 [12],"8.79 upbm affinity estimate (log intensity, higher = more binding, comparable within an allelic series)"
same,binding signal,SIX6 [13],"8.77 upbm affinity estimate (log intensity, higher = more binding, comparable within an allelic series)"
same,binding signal,SIX6 [14],"8.78 upbm affinity estimate (log intensity, higher = more binding, comparable within an allelic series)"
same,binding signal,SIX6 [15],"8.85 upbm affinity estimate (log intensity, higher = more binding, comparable within an allelic series)"
same,binding signal,SIX6 [16],"8.91 upbm affinity estimate (log intensity, higher = more binding, comparable within an allelic series)"
same,binding signal,HOXA2 [17],"7.15 upbm affinity estimate (log intensity, higher = more binding, comparable within an allelic series)"
same,binding signal,HOXB9 [18],"8.33 upbm affinity estimate (log intensity, higher = more binding, comparable within an allelic series)"
same,binding signal,SIX6 [19],"8.83 upbm affinity estimate (log intensity, higher = more binding, comparable within an allelic series)"
same,binding signal,CRX [3],"7.94 upbm affinity estimate (log intensity, higher = more binding, comparable within an allelic series)"
same,binding signal,ALX3 [20],"7.67 upbm affinity estimate (log intensity, higher = more binding, comparable within an allelic series)"
same,binding signal,SIX6 [21],"8.82 upbm affinity estimate (log intensity, higher = more binding, comparable within an allelic series)"
same,binding signal,HOXA2 [22],"10.2 upbm affinity estimate (log intensity, higher = more binding, comparable within an allelic series)"
same,binding signal,SIX6 [23],"8.8 upbm affinity estimate (log intensity, higher = more binding, comparable within an allelic series)"
same,binding signal,ALX3 [24],"7.59 upbm affinity estimate (log intensity, higher = more binding, comparable within an allelic series)"
same,binding signal,SIX6 [25],"8.88 upbm affinity estimate (log intensity, higher = more binding, comparable within an allelic series)"
same,binding signal,ALX3 [26],"7.73 upbm affinity estimate (log intensity, higher = more binding, comparable within an allelic series)"
same,binding signal,SIX6 [27],"8.84 upbm affinity estimate (log intensity, higher = more binding, comparable within an allelic series)"
same,binding signal,HOXB9 [28],"8.39 upbm affinity estimate (log intensity, higher = more binding, comparable within an allelic series)"
same,binding signal,ALX3 [29],"7.75 upbm affinity estimate (log intensity, higher = more binding, comparable within an allelic series)"
same,binding signal,HOXA2 [30],"10.3 upbm affinity estimate (log intensity, higher = more binding, comparable within an allelic series)"
same,binding signal,CRX [6],"8.19 upbm affinity estimate (log intensity, higher = more binding, comparable within an allelic series)"
same,binding signal,ALX3 [31],"7.65 upbm affinity estimate (log intensity, higher = more binding, comparable within an allelic series)"
same,binding signal,HOXA2 [32],"7.27 upbm affinity estimate (log intensity, higher = more binding, comparable within an allelic series)"
TAATCTGA,binding signal,CRX [1],"12.9 upbm affinity estimate (log intensity, higher = more binding, comparable within an allelic series)"
same,binding signal,VENTX,"10.3 upbm affinity estimate (log intensity, higher = more binding, comparable within an allelic series)"
same,binding signal,CRX [3],"12.8 upbm affinity estimate (log intensity, higher = more binding, comparable within an allelic series)"
same,binding signal,CRX [6],"12.6 upbm affinity estimate (log intensity, higher = more binding, comparable within an allelic series)"
AGACTATC,binding signal,CRX [1],"9.61 upbm affinity estimate (log intensity, higher = more binding, comparable within an allelic series)"
same,binding signal,SIX6 [9],"10.2 upbm affinity estimate (log intensity, higher = more binding, comparable within an allelic series)"
same,binding signal,SIX6 [10],"9.83 upbm affinity estimate (log intensity, higher = more binding, comparable within an allelic series)"
same,binding signal,SIX6 [11],"10.2 upbm affinity estimate (log intensity, higher = more binding, comparable within an allelic series)"
same,binding signal,SIX6 [12],"9.59 upbm affinity estimate (log intensity, higher = more binding, comparable within an allelic series)"
same,binding signal,SIX6 [13],"9.99 upbm affinity estimate (log intensity, higher = more binding, comparable within an allelic series)"
same,binding signal,SIX6 [14],"10.2 upbm affinity estimate (log intensity, higher = more binding, comparable within an allelic series)"
same,binding signal,SIX6 [16],"10.2 upbm affinity estimate (log intensity, higher = more binding, comparable within an allelic series)"
same,binding signal,SIX6 [19],"10.4 upbm affinity estimate (log intensity, higher = more binding, comparable within an allelic series)"
same,binding signal,CRX [3],"9.51 upbm affinity estimate (log intensity, higher = more binding, comparable within an allelic series)"
same,binding signal,SIX6 [21],"10.1 upbm affinity estimate (log intensity, higher = more binding, comparable within an allelic series)"
same,binding signal,SIX6 [23],"10 upbm affinity estimate (log intensity, higher = more binding, comparable within an allelic series)"
same,binding signal,SIX6 [25],"10.2 upbm affinity estimate (log intensity, higher = more binding, comparable within an allelic series)"
same,binding signal,SIX6 [27],"10.1 upbm affinity estimate (log intensity, higher = more binding, comparable within an allelic series)"
same,binding signal,CRX [6],"9.45 upbm affinity estimate (log intensity, higher = more binding, comparable within an allelic series)"
